Consider 49 compounds from PubChem BioAssay AID588342 (National Center for Advancing Translational Sciences (NCATS), 2011).

In all, about 360,000 compounds went through this assay and about 25,000 (6.9%) were called active. About 9% were inconclusive and are not listed. Calls follow the shape of the dose curve; as a rule, active = well fitted inhibition curve with a large enough effect; inconclusive = small, poorly fitted or top-dose-only effect; inactive = flat fitted curve, though single readings scatter. Shown is part of a subset that was picked to be rich in actives.

The target of the assay is Luciferin 4-monooxygenase (Photinus pyralis) (UniProt P08659). Briefly: qHTS profiling assay for firefly luciferase inhibitor/activator using purifed enzyme and Km concentrations of substrates (counterscreen for miR-21 project). Also: nearly all actives have a fitted effect of over 55% in size.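 As to activity change, negative = inhibition: plate controls were vehicle for no effect and reference inhibitor for full effect.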 The settings on record: purified FLuc, luminescence inhibition; series mostly up to 57.5 µM; activity change, negative = inhibition: at the top concentration. An excerpt: MLPCN Grant: 1 R21 NS059478-01 (miR-21 grant) Assay Provider: NCGC NCGC Assay Overview: Firefly (Photinus pyralis) luciferase is one of the most commonly used transcriptional reporters for a number of reasons. It is considered one of the more dynamically responsive reporters -that is, responsive to changes in reporter transcription - as it requires no post-translational modifications and is enzymatically active directly after protein synthesis (Wood, 1998). Additionally, the half-life of the luciferase protein is short relative to other reporter-gene products (Wood, 1995). Whereas reporters with long half-lives potentially allow for increased signal due to accumulation of reporter-gene product, once accumulated in the cell, dynamic changes in reporter-gene expression may be difficult to detect(Fan and Wood, 2007; Almond et al., 2004). It has been shown that wild-type P. pyralis luciferase has a half-life of approximately […] hours in mammalian cells (Thompson et al., 1991). Firefly luciferase reporter-gene assays are also generally considered one of the most sensitive assay types (Wood, 1995; Wood, 1998). Although light produced in a bioluminescence reaction is of lower intensity than that produced during fluorescence emission, this is offset by little to no background light inherent to luminescent assays. Thus the luciferase reporter can be expressed at much lower levels than fluorescent proteins while still providing robust signal. # However, it was initially observed, in 1991, by Thompson et al., that compounds that resemble the substrates of firefly luciferase (FLuc) can act as competitive inhibitors of the enzyme, and that these compounds, upon interaction with luciferase in the cell, can actually stabilize the protein and increase its half-life. Accumulated intracellular FLuc protein can be measured as an increase in luminescence signal, upon addition of detection reagents (which contain high concentrations of FLuc substrates) commonly used in high-throughput screening. In cell-based reporter gene assays that use FLuc as the reporter gene to quantitate the potential influence of a given compound against the target biology, this apparent increase in luminescence can mistakenly be interpreted as identification of a compound that is active against the target of interest. This is the case for the miR-21 FLuc reporter gene assay used to identify inhibitors of the miR-21 pathway (PubChem AID 2289) - compounds of interest will inhibit miR-21 biogenesis/expression or activity, and are identified by causing an increase in luminescence, due to increased FLuc translation. However, FLuc inhibitory compounds that stabilize the FLuc protein will give an identical read-out, making it difficult to distinguish compounds that are active against the target from those active against FLuc. Previous profiling work to determine the prevalence of compounds that affect FLuc enzymatic activity (PubChem AID 411) identified that ~3% of the MLSMR library (then at ~72K) inhibited FLuc. […] Since the MLSMR had grown to ~350K compounds, and since it was expected that a significant percentage of compounds found active in the miR-21 FLuc assay would be FLuc inhibitors, the library was screened for activity against FLuc using a biochemical assay of purified FLuc and KM concentrations of FLuc substrates (D-luciferin and ATP).
Luciferin 4-monooxygenase (Photinus pyralis), sequence (P08659 whole entry, looked up): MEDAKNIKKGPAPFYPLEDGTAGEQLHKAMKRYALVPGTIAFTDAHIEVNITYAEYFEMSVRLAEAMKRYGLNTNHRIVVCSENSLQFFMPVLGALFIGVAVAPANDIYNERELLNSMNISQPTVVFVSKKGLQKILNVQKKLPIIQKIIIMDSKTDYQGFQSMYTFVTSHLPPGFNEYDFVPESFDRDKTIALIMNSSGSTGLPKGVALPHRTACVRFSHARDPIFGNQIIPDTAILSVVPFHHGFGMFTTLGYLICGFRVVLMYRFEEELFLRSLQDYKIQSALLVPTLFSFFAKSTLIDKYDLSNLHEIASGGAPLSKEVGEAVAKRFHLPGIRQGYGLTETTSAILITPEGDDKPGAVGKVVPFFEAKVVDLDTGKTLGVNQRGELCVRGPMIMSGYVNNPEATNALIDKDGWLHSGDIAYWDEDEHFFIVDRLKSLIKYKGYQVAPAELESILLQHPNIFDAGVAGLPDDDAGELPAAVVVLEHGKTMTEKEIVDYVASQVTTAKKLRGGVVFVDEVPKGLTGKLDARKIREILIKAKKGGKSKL
NCGC Assay Protocol Summary: Reagents: 50mM Tris acetate, pH 7.5; 10mM Mg acetate; 10uM D-luciferin (Sigma #L9504); 10uM ATP; 0.01% Tween-20; 0.05% BSA; 10nM P. pyralis luciferase (Sigma #L9506) Control compounds used were two known firefly luciferase inhibitors (compounds (2) and (5) in Auld et al., 2010), and DMSO. […]
A general note: Quantitative high-throughput screening tests each substance at several concentrations.
On to `CCCN(CCC)C(=O)Cn1c(=O)n(-c2ccc(Cl)cc2)c(=O)c2c3c(sc21)CCCCC3`, for which the “activity change, negative = inhibition” value was 4.78% (inactive).

For `O=C(OCc1cc(=O)n2nc(C3CC3)sc2n1)c1ccccc1Cl`, the Potency is 16.9 µM (active).

With `COCc1nnc(NC(=O)c2ccc3c(c2)OCO3)s1`, the Potency was 23.9 µM (active).

On to `CCOc1ccc(CCNC(=O)c2cc3c(=O)n(C)c4ccccc4c3n2C)cc1`, for which the “activity change, negative = inhibition” value is 2.73% (inactive).

Consider `Cc1ccc(S(=O)(=O)NCc2nc3nc(C)cc(C)n3n2)cc1`, for which the “activity change, negative = inhibition” value was 0.546% (inactive).

For `O=C(NNc1ncnc2c1cnn2-c1ccccc1)c1ccco1`, the “activity change, negative = inhibition” value is -1.66% (inactive).

In the case of `Cn1c(=O)n(C)c2cc(S(=O)(=O)Nc3ccc(F)cc3)ccc21`, the “activity change, negative = inhibition” value is 2.5% (inactive).

For `O=C(Cc1c(F)cccc1Cl)Nc1ncc([N+](=O)[O-])s1`, the Potency was 21.3 µM (active).

As to `COc1ccc(Cc2nc3ccc(C(=O)NCc4ccccc4C)cc3o2)cc1`, the “activity change, negative = inhibition” value is -0.926% (inactive).

Turning to `O=C(Nc1cccnc1)c1cc([N+](=O)[O-])ccc1Cl`, the “activity change, negative = inhibition” value is -0.936% (inactive).

Consider `O=C(COC(=O)C1CC2C=CC1C2)Nc1ccccc1` (centres undefined), for which the Potency was 16.9 µM (active).

For `Nc1ncc(-c2cc3ccccc3oc2=O)s1`, the Potency was 6.01 µM (active).

In the case of `COc1ccc(NC(=O)CSc2nc(N)c(-c3ccccc3)c(=O)[nH]2)cc1`, the “activity change, negative = inhibition” value was 8.54% (inactive).

As for `O=C(CCc1cn(Cc2ccc(F)cc2)c2ccccc12)NC1CCCCC1`, the “activity change, negative = inhibition” value is -1.23% (inactive).

Turning to `Cc1csc(NC(=O)NC2(C(F)(F)F)Oc3ccccc3O2)n1`, the “activity change, negative = inhibition” value is -17.9% (inactive).

For `CCCc1nc2ccccc2c(=O)n1NC(=O)c1c(O)c2ccccc2[nH]c1=O`, the “activity change, negative = inhibition” value was -1.3% (inactive).

As to `Fc1ccc(CN2CCc3nc(Nc4ccccc4)ncc3C2)cc1F`, the “activity change, negative = inhibition” value was -10.5% (inactive).

Regarding `COc1ccccc1N1CCN(c2ncnc3onc(-c4ccc(F)cc4)c23)CC1`, the “activity change, negative = inhibition” value was -8.14% (inactive).

`O=C(CSC(=S)N1CCOCC1)c1cc(Br)cc(Br)c1O`: the “activity change, negative = inhibition” value was -14.9% (inactive).

For `CCc1ccc(CNC(=O)c2cc3cc4ccc(OC)cc4nc3o2)cc1`, the “activity change, negative = inhibition” value is -1.47% (inactive).

Take `Cc1cc(C)cc(NC(c2nnc(-c3cccc(F)c3)o2)c2ccc(F)cc2Cl)c1` (centres undefined): the “activity change, negative = inhibition” value is 0.751% (inactive).

In the case of `CCc1ccc(NC(=O)CN2C(=O)CCSc3ccc(S(=O)(=O)N4CCCC4)cc32)cc1`, the “activity change, negative = inhibition” value was 2.18% (inactive).

Turning to `Cc1noc(C)c1/C=N/Nc1ccc2ccccc2n1`, the Potency is 1.69 µM (active).

Turning to `CCCS(=O)(=O)c1c(Nc2ccccc2C)sc(C(=O)c2ccccc2)c1N`, the “activity change, negative = inhibition” value is 1.11% (inactive).

For `O=C(CN1C(=O)C2C3C=CC(C3)C2C1=O)Nc1nc(-c2ccccn2)cs1` (centres undefined), the “activity change, negative = inhibition” value was -3.95% (inactive).

As for `O=C(CCCN=C1NS(=O)(=O)c2ccccc21)OCC(=O)c1ccc(F)c(F)c1`, the “activity change, negative = inhibition” value is 0.261% (inactive).

`CCNC(=O)c1cc2n(n1)CCCN(Cc1ccc(C)cc1)C2=O`: the “activity change, negative = inhibition” value is -0.387% (inactive).

As for `CCN1CCN(c2ncnc3c2cnn3-c2ccc(C)c(C)c2)CC1`, the Potency was 9.53 µM (active).

In the case of `O=C(O)c1ccc(/C=C2\SC(=S)N(NC(=O)c3ccc(Br)cc3)C2=O)cc1`, the “activity change, negative = inhibition” value was -14.6% (inactive).

`COCCn1c(C)cc(C(=O)CSc2nc3ccccc3c(=O)n2C(C)COC)c1C` (centres undefined): the “activity change, negative = inhibition” value was -12.6% (inactive).

`Cc1nc2c(-c3ccccc3)c(C)nn2c(C)c1CCC(=O)NCCc1ccccc1`: the “activity change, negative = inhibition” value is -13.9% (inactive).

On to `CNC(=O)c1nnn(-c2ccccc2)c1C(=O)NC`, for which the “activity change, negative = inhibition” value was -2.19% (inactive).

Take `O=C(Nc1ccc2c(c1)OCO2)c1cc(-c2cccc(Cl)c2)on1`: the “activity change, negative = inhibition” value was 3.04% (inactive).

In the case of `Cc1cc(C)cc(NC(=O)CCCc2nc(-c3ccccc3Cl)no2)c1`, the “activity change, negative = inhibition” value was 5.49% (inactive).

With `COc1cc(SC)ccc1C(=O)Nc1cc(C)ccn1`, the Potency was 1.35 µM (active).

With `COc1cc2sc(C)nc2cc1C`, the “activity change, negative = inhibition” value is -2.95% (inactive).

Consider `CC(=O)c1ccc(NC(=O)CSc2nnc(NC(=O)Nc3ccccc3)s2)cc1`, for which the Potency was 0.478 µM (active).

`Cc1cccc(NC(=O)COc2ccc(Br)cc2C)n1`: the Potency is 3.38 µM (active).

Regarding `COc1ccc(CNC(=O)c2cc3c(=O)[nH]c4ccc(C)cc4c3s2)c(OC)c1`, the “activity change, negative = inhibition” value is -8.78% (inactive).

Turning to `O=C(NC1CC(=O)N(c2ccccc2)C1)c1ccco1` (centres undefined), the “activity change, negative = inhibition” value is -0.409% (inactive).

With `CCOc1ccc(-c2cc3nc(C4CCN(C(=O)OC(C)(C)C)CC4)c(C(=O)Nc4cccc(CC)c4)cn3n2)cc1`, the “activity change, negative = inhibition” value was -9.38% (inactive).

For `O=C(NNC(=O)C(O)c1ccccc1)NC1CCCCC1` (centres undefined), the “activity change, negative = inhibition” value is 3.66% (inactive).

For the compound `CCn1c(=O)c(=O)n(CC)c2cc(N3CCCCC3)c(NC(=O)c3cccc(F)c3)cc21`, the “activity change, negative = inhibition” value is 4.07% (inactive).

Turning to `CSc1ccc(Cl)c(C(=O)OCC(=O)N2CCNC2=O)c1`, the “activity change, negative = inhibition” value is -4.07% (inactive).

As for `COc1ccccc1-c1nn(Cc2ccccc2)cc1C(=O)N1CCN(c2ncccn2)CC1`, the “activity change, negative = inhibition” value was 1.51% (inactive).

Consider `COc1ccc(-n2nc3c(c2NC(=O)c2ccc(N4C(=O)CCC4=O)cc2)CSC3)cc1`, for which the “activity change, negative = inhibition” value is 3.03% (inactive).

On to `Cc1ccsc1C(=O)NCCc1ccco1`, for which the Potency was 21.3 µM (active).

Regarding `CS(=O)(=O)n1nc(-c2ccco2)nc1N`, the “activity change, negative = inhibition” value is 1.41% (inactive).

With `Cc1cccc(N2CCN(C(=O)c3oc(=O)c4ccccc4c3-c3ccccc3)CC2)c1C`, the “activity change, negative = inhibition” value is -0.455% (inactive).
